From article PMC4336329 (PLoS ONE, 2015)
About 14,000 (4.5%) of roughly 310,000 compounds showed an effect of 50% or more. Effects have a minus sign here. The full list was thinned out, with strong results kept by preference.

These compounds were tested against human ether-à-go-go-related gene (hERG) potassium channel (human, UniProt Q12809) (assay: primary screen, population patch clamp on CHO cells stably expressing hERG; higher = less effect of the substance).
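Further: peak tail current of the secondary pulse compared with the same well before compound.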

Chain of human ether-à-go-go-related gene (hERG) potassium channel (Q12809 whole entry, looked up): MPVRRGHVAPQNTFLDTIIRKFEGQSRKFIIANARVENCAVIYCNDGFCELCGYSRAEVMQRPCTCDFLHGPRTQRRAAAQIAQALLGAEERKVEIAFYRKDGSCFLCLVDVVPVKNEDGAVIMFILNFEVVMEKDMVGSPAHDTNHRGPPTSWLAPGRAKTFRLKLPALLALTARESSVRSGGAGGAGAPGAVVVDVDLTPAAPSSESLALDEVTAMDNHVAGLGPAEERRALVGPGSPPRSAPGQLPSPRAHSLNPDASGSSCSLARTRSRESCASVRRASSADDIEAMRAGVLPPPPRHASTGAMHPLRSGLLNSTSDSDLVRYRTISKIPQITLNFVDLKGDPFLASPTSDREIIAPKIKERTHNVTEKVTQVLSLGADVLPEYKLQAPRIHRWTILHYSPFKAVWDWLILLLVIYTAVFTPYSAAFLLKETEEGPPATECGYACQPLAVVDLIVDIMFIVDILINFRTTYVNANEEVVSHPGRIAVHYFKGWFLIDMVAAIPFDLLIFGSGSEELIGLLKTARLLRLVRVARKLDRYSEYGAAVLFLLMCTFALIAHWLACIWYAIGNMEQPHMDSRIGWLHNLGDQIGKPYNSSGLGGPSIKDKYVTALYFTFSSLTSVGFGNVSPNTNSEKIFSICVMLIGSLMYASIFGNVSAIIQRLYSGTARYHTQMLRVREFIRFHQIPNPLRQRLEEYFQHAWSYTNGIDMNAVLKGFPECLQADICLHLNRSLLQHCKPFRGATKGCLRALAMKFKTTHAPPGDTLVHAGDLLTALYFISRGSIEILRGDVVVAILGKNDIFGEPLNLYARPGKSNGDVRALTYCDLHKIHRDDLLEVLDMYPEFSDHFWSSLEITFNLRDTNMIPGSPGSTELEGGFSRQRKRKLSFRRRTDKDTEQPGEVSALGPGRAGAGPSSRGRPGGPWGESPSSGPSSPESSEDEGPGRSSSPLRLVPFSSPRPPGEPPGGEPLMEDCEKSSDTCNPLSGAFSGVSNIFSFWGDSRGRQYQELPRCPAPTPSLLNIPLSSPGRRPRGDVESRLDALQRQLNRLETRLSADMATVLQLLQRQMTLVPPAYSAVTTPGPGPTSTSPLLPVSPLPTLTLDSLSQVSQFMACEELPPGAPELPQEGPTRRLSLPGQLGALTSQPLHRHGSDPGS

SMILES | hERG current change (%, negative = inhibition) at 10uM [%]
CC(C)COC(=O)C(C#N)c1nc2ccccc2nc1N1CCN(Cc2ccccc2)CC1 (stereo not drawn) | -12
CCC1(C)Cc2c(sc3nc(SC)nc(N)c23)CO1 (stereo not drawn) | -7.82
Cc1ccc(CNCCCSc2nc(C)cc(C)n2)cc1.Cl | -52.3
Cc1cc(=O)oc2cc(OCC(=O)N3CCN(C(=O)C4COc5ccccc5O4)CC3)c(Cl)cc12 (stereo not drawn) | -48
CCc1ccc(-c2cn3c(n2)SCC3)cc1 | 4.12
CCCn1c(CC)nc([N+](=O)[O-])c1Sc1ccc(C)cc1 | -0.08
CN(Cc1ccccc1)C(=O)COC(=O)C1CCN(S(=O)(=O)c2ccc(Cl)c(C(F)(F)F)c2)CC1 | -15.8
[Cl-].c1ccc(COc2ccc(-c3sc(Nc4ccccc4)n[n+]3-c3ccccc3)cc2)cc1 | -43.9
COc1ccccc1C(=O)Nc1cc(C)ccc1NC(=O)c1ccco1 | -44.4
O=C(O)C(=O)O.OCCNCCCCOc1ccc(OCc2ccccc2)cc1 | -32.1
CC(C)(C)NCC(O)(c1ccc(Cl)cc1)c1ccc(Cl)cc1 | -13.8
O=C(CCc1nnc2ccc(NCc3ccccc3Cl)nn12)N1CCC2(CC1)OCCO2 | -67.7
O=C(NCc1ccc(F)cc1)c1ccccc1OCc1ccccc1 | -8.06
Nc1cc(N)nc(SCC(=O)NCc2ccco2)n1 | 9.13
Cc1noc(C)c1COc1ccccc1C(=O)N1CCN(S(=O)(=O)c2ccccc2F)CC1 | -19.2
O=C(NCCC1=CCCCC1)C1CCN(S(=O)(=O)c2cccs2)CC1 | -29.2
CCOC(=O)c1[nH]c2ccc(OC)cc2c1NC(=O)CCN1CCSCC1 | -5.8
CCOC(=O)C1CCN(C(=O)c2cc3c(=O)n4cccc(C)c4nc3s2)CC1 | -15.5
O=C(c1ccc2c(c1)OCO2)C1CCCN(Cc2cc(F)ccc2-n2cccn2)C1 (stereo not drawn) | -74.9
Cn1ncn2c(=O)c3c(nc12)-c1ccccc1CC31CCCC1 | 1.56
O=C(CN1CCN(CC(=O)Nc2ccccc2Cc2ccccc2)CC1)Nc1ccccc1Cl | 20
O=C(NCC1CCCN1S(=O)(=O)c1cccs1)c1cccc([N+](=O)[O-])c1 (stereo not drawn) | -24.5
O=C(NCCN1CCOCC1)/C(=C\c1ccccc1F)NC(=O)c1ccccc1 | -26.5

SMILES | hERG current change (%, negative = inhibition) at 10uM [%]
CCN1C(=NCCCCO)N[C@@H](c2cccc(C(F)(F)F)c2)C(C(=O)OC)=C1C | 5.89
CCN(CCCNC(=O)C1CCN(S(=O)(=O)CC)CC1)c1cccc(C)c1 | -40.4
COc1ccccc1N1CCN(C2CCCN(Cc3cc(F)cc(F)c3)C2)CC1 (stereo not drawn) | -6.62
O=c1cc(-c2ccncc2)oc2c1ccc1ccccc12 | -4.57
CN(CC1CCOCC1)C(=O)CC1C(=O)NCCN1Cc1ccc(Cl)c(F)c1 (stereo not drawn) | 10.4
CN(CC(=O)Nc1ccc(Cl)cc1)C(=O)c1ccc(-n2cncn2)c([N+](=O)[O-])c1 | -70.3
Cc1ccc(Cn2c(=N)c(C(=O)NC3CCCC3)cc3c(=O)n4ccccc4nc32)cc1 | -92.7
C/C=C/c1ccc(OCCN2CCc3ccccc3C2)c(OC)c1 | -77.7
CC(C)c1ccc(C2N3CC4([N+](=O)[O-])CN2CC([N+](=O)[O-])(C3)C4(C)C)cc1 (stereo not drawn) | 28.4
Cc1nnsc1Sc1ccccc1C(=O)O | 8.3
O=C(O)c1ccc(S(=O)(=O)c2ccccc2)cc1 | 11.5
CCCCOC(=O)Nc1cc(Cl)ccc1C | 1.24
COn1c(SCc2ccc(C)cc2C)nc2ccccc2c1=O | 7.64
COc1ccc(Cl)cc1NC(=O)CSc1nnc(COc2ccccc2)n1N | -5.96
CC(=O)O[C@H]1C(=O)[C@@]2(C)C([C@H](OC(=O)c3ccccc3)[C@]3(O)C[C@H](OC(=O)[C@H](O)[C@@H](NC(=O)Cc4ccccc4)c4ccccc4)C(C)=C1C3(C)C)[C@]1(OC(C)=O)CO[C@@H]1C[C@@H]2O (stereo partly drawn) | 16.6
C=CCn1c(=O)/c(=C\c2ccccn2)s/c1=C(/C#N)C(=O)NCC1CCCO1 (stereo not drawn) | -3.51
Cc1ccc(C)c(Cn2nnc3c(=O)[nH]c(C4CCCN(C(=O)C5CCC5)C4)nc32)c1 (stereo not drawn) | -32.4
CCOC(=O)C1CCCN(C(=O)/C=C/c2ccc(Cl)cc2)C1 (stereo not drawn) | -59.9
COc1ccc(CN2CCN(c3ccccc3OC)CC2)cc1OC.O=C(O)C(=O)O | -57.9
CC(C)C(NC(=O)c1ccccc1F)C(=O)OCC(=O)c1ccc(F)cc1 (stereo not drawn) | -9.49
COc1ccc2c(c1OC)C(=O)OC2C1c2cc3c(cc2CCN1C)OCO3 (stereo not drawn) | 6.25
CN1CCc2nc3ccc(Cl)cc3c(-c3ccccc3Cl)c2C1.Cl | -65.7
NNC(=O)c1cc2c(s1)-c1cc(Cl)ccc1SC2 | 10.3

SMILES | hERG current change (%, negative = inhibition) at 10uM [%]
CC(=O)Oc1cccc(N2C(=O)C3C4C=CC(CC4)C3C2=O)c1 (stereo not drawn) | 16.1
COc1cccc(C(c2nnnn2Cc2ccc(F)cc2)N2CCC(C(N)=O)CC2)c1OC (stereo not drawn) | -24.8
Cc1cnc(NC(=O)C(C)N2CCN(C)CC2)s1.O=C(O)C(=O)O (stereo not drawn) | 20.7
Cc1ccc(-n2ncc3c2CC(C)(C)CC3NC(=O)c2ccncc2)cc1 (stereo not drawn) | -72.2
COc1ccc(OCC(=O)N2CCN(C/C=C/c3ccccc3)CC2)cc1 | -58.8
O=C(Cn1cnc2c(oc3ccccc32)c1=O)c1ccccc1 | 2.38
COC(=O)[C@H]1[C@H]2C[C@H]3c4[nH]c5ccccc5c4CCN3C[C@@H]2CC[C@@H]1O | -12.5
Cc1nonc1OCC(C)(COc1nonc1C)NC(=O)c1ccccc1 | -6.59
Cc1cc(C)c(OCC(=O)Nc2cccc(NC(=O)c3ccco3)c2)c(Br)c1 | 1.79
COc1cc(OC)cc(C(=O)Nc2cccc(-c3ccc(N4CCOCC4)nn3)c2)c1 | 14.5
O=C(Nc1ccc(C(=O)O)cc1)/C(=C\c1ccc2c(c1)OCO2)NC(=O)c1ccc(Br)cc1 | 5.36
C=CCCc1ccc(C#N)c(SCc2c(C(=O)OCC)c3cc(OC(C)=O)c(Br)cc3n2C)n1 | -1.18
CCN(CC)S(=O)(=O)c1cc(NC(=O)COc2ccc(C#N)cc2OC)ccc1C | -38.1
COc1ccc(OCc2nc3c4cc(OC)c(OC)cc4nc(=S)n3[nH]2)cc1 | 11.7
COc1cccc(NC(=O)c2nn(C)c3c2CS(=O)(=O)c2ccccc2-3)c1 | 8.68
Cl.O=C(OCCN1CCCCC1)c1cccc(Cl)c1 | -30.6
O=C1SCCc2c1n(Cc1ccccc1)c1ccccc21 | 2.89
CCn1cc(C(=O)NC2CCCCC2)c(=O)c2ccc(C)nc21 | 8.6
CCOC(=O)C1(Cc2ccc(Cl)cc2)CCN(CCCn2cccn2)CC1 | -74.8
O=C(CN1C(=O)NC2(CCc3ccccc32)C1=O)NCC(=O)Nc1ccc(F)cc1 (stereo not drawn) | 1.09
CCN(CC)C(CNC(=O)CSc1nnnn1-c1ccc(C)c(C)c1)c1ccco1 (stereo not drawn) | -54.5
CN(C)c1cccc(C(=O)Nc2nnc(Cc3ccccc3)s2)c1 | 0.344
COc1ccc(CN2CCCC(C(=O)c3sccc3C)C2)cc1O (stereo not drawn) | -71.9

SMILES | hERG current change (%, negative = inhibition) at 10uM [%]
Cl.O=C(CN1CCC(n2nnc3cc(F)ccc32)CC1)NCc1ccco1 | -35.6
O=C(NCc1n[nH]c(=S)n1-c1cccc(C(F)(F)F)c1)c1ccc(S(=O)(=O)N2CCCCC2)cc1 | 16.5
Cc1ccccc1S(=O)(=O)Cc1ccc(C(=O)NCCCN2CCN(C)CC2)o1 | -1.6
N#Cc1c(N)oc(-c2ccco2)c1-c1ccco1 | 1.98
COc1ccccc1N1CCN(Cc2ccc(C(=O)O)cc2)CC1 | 14.4
O=C(c1cc([N+](=O)[O-])cc([N+](=O)[O-])c1)N1CCCc2ccccc21 | -16.3
CCOC(=O)N1CCC(NC(=O)c2cc(S(=O)(=O)N3CCC4(CC3)OCCO4)ccc2F)CC1 | -6.9
CCc1ccc(/C=C2\SC(=S)N(CCCC(=O)Nc3nccs3)C2=O)cc1 | 8.83
CN(C)c1ccc(-c2nnn(CC(=O)Nc3ccccc3N3CCOCC3)n2)cc1 | -15.1
Cl.O=[N+]([O-])c1ccccc1OCCCN1CCc2ccccc2C1 | -49.7
Cc1ccc(CONC(=O)c2ccc(OC(F)F)cc2)cc1 | -30.9
CC(=O)N1c2ccc(S(=O)(=O)N3CCCC(C(=O)NCc4ccccc4)C3)cc2CC1C (stereo not drawn) | 13.7
O=[N+]([O-])c1cccc(/C=N/Nc2ncc(Br)cn2)c1 | 19.6
O=C(CN(C(=O)c1csnn1)c1cccc2ccccc12)NC1CCCC1 | -2.34
CCC(C)NCC(=O)Nc1ccc([N+](=O)[O-])cc1C(=O)Nc1ccccc1F (stereo not drawn) | -34.7
O=C(CSc1nc2nn(-c3ccccc3)c(=O)c-2c2n1CCCCC2)Nc1ccc(F)cc1F | -63.2
CC(=O)N1CCN(c2ccc(NC(=O)c3ccc([N+](=O)[O-])o3)cc2Cl)CC1 | -50
CCN(CC)S(=O)(=O)c1cccc(NC(=O)c2cccc(S(=O)(=O)N3CCCC3)c2)c1 | -80.8
COc1ccc(-c2cc3ccccc3n2CC(O)CN2CCC(C)CC2)cc1.O=C(O)C(=O)O (stereo not drawn) | -77
O=CN1CCN(S(=O)(=O)c2ccc(Cl)c(C(=O)O)c2)CC1 | -2.45
C=CCNC(=O)c1ccc(CN2CCC(Cc3ccccc3)CC2)cc1 | -66.8
